Values joined by “and” are separate entries in the source; they are usually repeats but may differ in a detail not shown here. Equal values may be shown once. Results filed as inconclusive are left out. Values without a mark were called inactive. Active and inactive are the calls of the source. The call rests on the fitted dose curve; in most records, active means well fitted activation curve with a large enough effect in the signal ratio (not every such curve was filed as active); inconclusive means small, poorly fitted or top-dose-only effect, or a change in a side signal; inactive means flat fitted curve, though single readings scatter; the % refers to the signal ratio.
Potency means the concentration at half of the fitted maximal effect.

This assay in a line: qHTS assay for small molecule activators of the p53 signaling pathway (AID 651743). On activation: series mostly up to about 92 µM; % of control where 0% means no effect. The conditions noted are these: HCT-116 p53RE-bla, beta-lactamase FRET ratio, 16 h; activation: hits give high values. An excerpt:
National Center for Advancing Translational Sciences [NCATS] NIH Chemical Genomics Center [NCGC] U.S. Environmental Protection Agency [EPA] National Institutes of Environmental Health Sciences [NIEHS] National Toxicology Program [NTP] Assay Overview: p53, a tumor suppressor protein, is activated following cellular insult, including DNA damage and other cellular stresses. The activation of p53 regulates cell fate by inducing DNA repair, cell cycle arrest, apoptosis, or cellular senescence. The activation of p53, therefore, is a good indicator of DNA damage and other cellular stresses. The CellSensor p53RE-bla HCT-116 cell line (Invitrogen) contains a stably integrated beta-lactamase reporter gene under control of the p53 response elements. The activation of the report gene under culture conditions can be detected by fluorescence intensity. This cell line can be used to screen chemicals in a 1536-well plate format and to identify agonists that activate p53 signaling pathway.
Assay Protocol Summary: The p53RE-bla cells were dispensed at 4,000 cells/5 ul/well in 1536-well black wall/clear bottom plates using a Multidrop dispenser. After the assay plates were incubated at a 37 C/5% CO2 incubator for 5 hours, 23 nL of compounds dissolved in DMSO, positive controls or DMSO only was transferred to the assay plate by a pin tool. The plates were incubated at 37 C for 16 hours. After 1 uL of LiveBLAzer B/G FRET substrate was added using a Flying Reagent Dispenser, the plates were incubated at room temperature for 2 hours, and fluorescence intensity was measured by an Envision plate reader.
Turning to `CCOP(=S)(OCC)SCSC(C)(C)C`, the activation is 3.78% and -1.22%. In the case of `CCSC(=O)Cl`, the activation was -1.99%. With `CC(C)(c1ccccc1)c1ccc(O)cc1`, the activation is -4.52% and -0.799%. Regarding `ClC(Cl)=C(c1ccc(Cl)cc1)c1ccc(Cl)cc1`, the activation was -3.15% and -5.84% and 6.09%. The same measure, in the same setting: then `S=C=Nc1cccc2ccccc12`, with 3.44%; and `C[C@]12CC[C@H]3[C@@H](CCC4=CC(=O)CC[C@@]43C)[C@@H]1CC[C@@H]2O`, with -0.245%; and `Cc1cccc([N+](=O)[O-])c1`, with -0.671%. As for `CCOCN(C(=O)CCl)c1c(C)cccc1CC`, the activation was -6.37% and -3.12%. Still for that read-out and setting: then `C=CC(C)=O`, with -2.21%.

As to `CC(C)Nc1nc(Cl)nc(NC(C)C)n1`, the activation was -2.19%. For the compound `CN=C=S`, the activation is -0.537% and -2.4%.

Consider `CC(C)(C)C(=O)C(Oc1ccc(Cl)cc1)n1cncn1` (stereo not given), for which the activation is -0.546% and 1.4%. `COc1ccc(C=O)cc1OC`: the activation was -1.53% and 0.661%.

With `C=C(C)C(=O)OCC1CO1` (stereo not given), the activation was -0.637%. For `Clc1ccc2ccccc2c1`, the activation was 1.92%. The same measure, in the same setting: the value for `OCC(Br)CBr` (stereo not given) was 1.53%; that for `c1ccc2c(c1)CCCC2` was 2.11%. In the case of `CC(C)N1C(=O)c2ccccc2NS1(=O)=O`, the activation is 2.08%.

For `O=NN(c1ccccc1)c1ccccc1`, the activation was -0.087% and -2.72%.

As for `c1ccc(OP(Oc2ccccc2)Oc2ccccc2)cc1`, the activation is -2.41% and -6.19%. `CCCOC(=O)c1ccccc1C(=O)OCCC`: the activation was -4.2% and 2.37%. `O=C1C(Cl)=C(Cl)C(=O)C(Cl)=C1Cl`: the Potency is 25.1 µM (active). On to `Nc1ccc(Br)cc1`, for which the activation was -1.91%. On to `C=CC(=C)C`, for which the activation was -2.92%. In the case of `C=CCOC(C)=O`, the activation is -2.44%. Same read-out and setting: then `Oc1ccc(Cl)cc1Cl`, with 1.07% and -2.53%; and `CC(C)(OO)c1ccccc1`, with 0.437% and -4.93%. In the case of `C#CCOS(=O)OC1CCCCC1Oc1ccc(C(C)(C)C)cc1` (stereo not given), the Potency was 5.62 µM (active). In the case of `Clc1nc(Cl)nc(Nc2ccccc2Cl)n1`, the activation was -1.67% and -3.76%. For `Nc1ccccc1Cl`, the activation is -1.73%. Turning to `CC(C)OC(=O)Nc1cccc(Cl)c1`, the activation is 1.93%. For `COc1nc(NC(C)C)nc(NC(C)C)n1`, the activation was -5.88%. `ClC(Cl)=C(Cl)Cl`: the activation is -0.0832% and 0.219%. In the case of `COP(=S)(OC)Oc1ccc([N+](=O)[O-])cc1`, the activation is 0.285% and 1.15%. In the case of `CCOc1ccc(N)cc1`, the activation was 1.96%. Take `C=CC(N)=O`: the activation was -1.86% and -1.05% and 3.38%. In the case of `CCC[CH2][Sn]([Cl])([Cl])[Cl]`, the activation is 0.255% and 3.17%.

For the compound `O=C(Cl)C(Cl)(Cl)Cl`, the activation is -0.85%. `CCNc1nc(Cl)nc(NC(C)C)n1`: the activation is -2.86% and -1.26%. Consider `CC(Cl)Cl`, for which the activation is -4.47%.

These data come from PubChem BioAssay (NCATS).
